# The sample as a whole holds a higher share of hits than the screen did.
# FECH inh – inhibitors of human ferrochelatase; P22830; purified FECH, Ni-mesoporphyrin absorbance 550 nm; calls only at 10 µM (by protocol); 20,000 tested, 3.3% active; AID 1671448;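 active means enzyme reaction rate more than 3 SD below the solvent-only control wells on the same plate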;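 further: lower slope than DMSO wells means FECH inhibition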
# Target sequence (P22830 whole entry, looked up): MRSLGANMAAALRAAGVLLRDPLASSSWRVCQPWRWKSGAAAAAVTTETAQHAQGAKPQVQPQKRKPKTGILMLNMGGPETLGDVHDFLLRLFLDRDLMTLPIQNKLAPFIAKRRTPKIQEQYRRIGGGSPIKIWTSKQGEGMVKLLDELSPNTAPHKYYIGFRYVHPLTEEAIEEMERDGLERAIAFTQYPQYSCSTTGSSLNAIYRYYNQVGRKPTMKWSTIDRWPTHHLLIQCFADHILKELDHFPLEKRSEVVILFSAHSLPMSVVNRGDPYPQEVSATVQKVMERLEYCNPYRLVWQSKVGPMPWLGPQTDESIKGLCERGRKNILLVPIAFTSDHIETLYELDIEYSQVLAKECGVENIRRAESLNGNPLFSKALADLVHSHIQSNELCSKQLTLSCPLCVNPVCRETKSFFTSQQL
# * hit, by the source's call; i = inactive; + = active, no number.
SMILES,FECH inh
O=C(CCC(=O)N1CCc2cc(S(=O)(=O)Nc3cccc(F)c3)ccc21)N1CCCCCC1,i
O=C(CCN1CCCC(Oc2ccc(F)cc2)C1)Nc1nccs1 (stereo not drawn),i
COc1cc2c(=O)n(Cc3ccc(C(=O)NCc4ccco4)cc3)c(=O)n(CC(N)=O)c2cc1OC,i
CCc1cccc(C)c1NC(=O)CN1CCCN(Cc2cccc(C)c2)S1(=O)=O,+
Cc1cc(N(C)C)nc(N2CCN(S(=O)(=O)c3ccc(Oc4ccccc4)cc3)CC2)n1,i
CCCc1nc(C(=O)N2Cc3cnc(-c4ccccc4)nc3C2)cs1,i
CCCc1cc(Sc2ccc(NC(=O)c3ccc(C)cc3)cc2)n2ncnc2n1,i
O=c1[nH]c2cc(Cl)ccc2cc1CN1CCN(Cc2cccnc2)CC1,i
Clc1ccc(Nc2nc(NCC3CCCO3)nc3c2cnn3-c2ccccc2)cc1 (stereo not drawn),+
Cc1ccccc1-c1nc2nc(CNc3ccc(Br)cc3)cc(=O)n2[nH]1,+
O=C1C[C@H]2CC[C@@H](CN1)N2C(=O)c1ccccc1-n1cncn1,i
Cc1cc(C)c(S(=O)(=O)N2CCC(n3c(-c4ccccc4)nc4cccnc43)CC2)c(C)c1,i
O=C(NC1CCCCC1)c1nc[nH]c1C(=O)NC1CCCCNC1=O (stereo not drawn),i
COc1ccccc1Cn1c(CNS(=O)(=O)c2ccc(F)c(Cl)c2)nc2cccnc21,i
CCOc1ccccc1CNc1nc(-c2nnc(-c3ccc(C)cc3)o2)nc2ccccc12,i
Cn1cnc(-c2ccccc2)c1-c1cccc2cnccc12,i
O=C(Nc1nc2n(n1)C(c1c(F)cccc1Cl)C=C(c1ccc(Cl)cc1)N2)c1cccnc1 (stereo not drawn),+
Cc1n[nH]c(C)c1CCN(C)C(=O)c1cn(CC2CCCO2)nn1 (stereo not drawn),i
COc1ccccc1NC(=O)N1CCC(n2c(C)nc3cccnc32)CC1,i
CCn1c(C2CCCN(S(=O)(=O)N3CCCC3)C2)n[nH]c1=O (stereo not drawn),i
Cc1cc(C)cc(Oc2cc(SCC(=O)Nc3ccccc3C)ncn2)c1,+
Cc1ncc(CO)c2cc(C3=NS(=O)(=O)c4ccccc4N3)c(=O)oc12,+
Cc1ccc(CN2CCCN(CC(=O)NCc3ccccc3Cl)S2(=O)=O)cc1,+
CC(C(=O)NC1CCCC1)N1CCC(c2cc(-c3ccco3)n[nH]2)CC1 (stereo not drawn),i
CCC(CNC(=O)C(=O)N1CCc2ccccc2C1)OC (stereo not drawn),i
SMILES,FECH inh
OC[C@H]1CCN(Cc2c(-c3ccc(F)cc3)nc3ccccn23)C[C@H]1O,i
CCCC(NC(=O)c1ccoc1C)c1ccccc1 (stereo not drawn),i
CCC(=O)Nc1ccccc1-c1nnc(SC(CC)C(=O)Nc2cccc(CC)c2)[nH]c1=O (stereo not drawn),i
Cn1nc(C(=O)NCc2ccccc2)c2c1CCN(C(=O)C1CC1)C2,i
CCc1cc(CN(C)CCC(=O)Nc2cccnc2)on1,i
COc1ccc(-c2csc(C)n2)cc1S(=O)(=O)Nc1ccc(S(N)(=O)=O)cc1,i
Cc1nn(C)c(C)c1CN(C)Cc1cccc(C(=O)Nc2c(C)noc2C)c1,i
COc1cccc(Cn2c(CNC(=O)c3ccc(OC)cc3OC)nc3cccnc32)c1,+
COc1cc2cc(CN3CCCC3c3ccco3)c(=O)[nH]c2cc1OC (stereo not drawn),i
COc1ccc(CNc2nc3nc(CN4CCCC4)cc(=O)n3[nH]2)cc1,+
CCC(CN1CCOCC1)NC(=O)C1CCN(c2ccc(-c3cccs3)nn2)CC1 (stereo not drawn),i
Cc1nn(-c2cc(N3CCCC3)ncn2)c(C)c1CCC(=O)NC1CCCCCC1,i
CCn1c(CNS(=O)(=O)c2ccccc2)nc2cccnc21,i
COc1ccccc1C(=O)Nc1ccc(Nc2nc(C)cc(N3CCCC3)n2)cc1,i
Cc1nc(NCC2CCN(C3CCCC3)CC2)c2cnn(C)c2n1,i
CN1C(=O)c2ccccc2Sc2cc(-c3noc(CNC(=O)c4ccccc4)n3)ccc21,+
CCOC(=O)C1CCC(CNC(=O)N2CCN(Cc3nc4cccnc4n3-c3cccc(C)c3)CC2)CC1 (stereo not drawn),i
Cc1cc(NC(=O)CSCc2ccccc2)n(-c2ncnc3c2cnn3-c2ccc(F)cc2)n1,i
CCOc1ccc(S(=O)(=O)N2CCN(c3nc(C)cc(N4CCCC4)n3)CC2)cc1,i

# Screening data as filed in PubChem.
